Compounds with a hit are over-represented: about 2.4% of the library has one in this group of screens.
NOD2-RIPK2 inh: NOD2-RIPK2 binding disruptors in cells, primary screen, fluorescence, CHO cells, BLA complementation. AID 624267, 2012. Receptor-interacting serine/threonine-protein kinase 2 (Homo sapiens), O43353. 360,000 compounds, 0.38% hits. inhibition, % at 4.98 µM. CCF4 ratio; in the data active means inhibition above about 21%;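 further: 0% = vehicle only and 100% = reference blocker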
TLR4-MyD88 BLA: inhibitors of TLR4-MyD88 association in cells, primary screen, cell-based, HeLa CL3-4, BLA complementation, FRET ratio; Toll-like receptor 4 (Homo sapiens) + Myeloid differentiation primary response protein …; HeLa CL3-4 TLR4/MyD88 BLA complementation; inhibition, % at 8.4 µM; 200,000 compounds, 0.18% hits; AID 861, 2007; in the data active means inhibition above about 25%;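 further: 0% = vehicle and 100% = reference inhibitor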
HSF1 activator: HSF-1 activators, primary screen, NIH3T3-HGL cells, MG132 stress, luminescence, single point; activation, % at 9 µM; AID 504408, 2011; 300,000 compounds, 1.7% hits; NIH3T3-HGL HSF-1 luciferase reporter, 8 h; 100% = twice DMSO control signal;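 active means mean replicate activation of at least 50% with a set share of replicates each reaching 50%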;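 further: 0% = median of the neutral control wells and 100% = twice that signal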
TLR9-MyD88 block: inhibitors of TLR9-MyD88 association in cells, primary screen, cell-based, CHO, BLA complementation, fluorescence | CCF4 FRET ratio | inhibition, % at 4.98 µM | 340,000 compounds, 0.21% hits;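 active means inhibition above the mean over all tested compounds plus 3 SD, cut at about 21% in these data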;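 further: 0% = DMSO only wells and 100% = clavulanate BLA inhibitor control wells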
HSF1 inhib: HSF1 inhibitors in luciferase reporter cells, primary screen, cell-based, NIH3T3, luminescence; NIH3T3-HGL HSE-luciferase, MG132-induced, luminescence 8 h; hits give low values; activity change, negative = inhibition, % at 7.5 µM (by protocol); 300,000 compounds, 0.77% hits;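 active means more than half of replicate wells show activity change below -50%, luminescence cut by over half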;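 further: luciferase reports HSF-1 transcriptional activity via heat shock element; 0% = median of DMSO wells and -100% = zero luminescence signal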
Starred values were filed as active, the others as inactive; nt = not tested or not shown.

SMILES	NOD2-RIPK2 inh	TLR4-MyD88 BLA	HSF1 activator	TLR9-MyD88 block	HSF1 inhib
COc1cccc(CN2CC(C(=O)NCc3ccc(C)o3)CCC2=O)c1 (stereo not drawn)	-2	nt	108*	-4	59
CS(=O)(=O)c1ccc(NC(=O)c2cc3c(cc2Cl)N2CCCCCC2=NS3(=O)=O)cc1	0	nt	nt	-9	nt
COC(=O)[C@]12CCCCC=C1N(Cc1cccc3ccccc13)C(=O)[C@H](CC(=O)NCC13CC4CC(CC(C4)C1)C3)C2	-9	nt	nt	nt	nt
CCN(C(=O)COC(=O)CCC(=O)c1ccccc1)c1c(N)n(Cc2ccccc2)c(=O)[nH]c1=O	-2	nt	nt	-2	nt
CC(=O)Nc1ccc(S(=O)(=O)NCc2ccc(C(=O)NCc3ccc4c(c3)OCO4)cc2)cc1	-11	6	-72	3	-62*
CCOC(=O)c1c(N2C(=O)C=CC2=O)sc(C)c1C	2	2	55*	18	44
O=C(Nc1ccccc1N1CCCC1)c1cccc(S(=O)(=O)N2CCOCC2)c1	-5	nt	-19	3	4
Cc1ccc(C(=O)NCC(=O)OCn2nnc3ccccc3c2=O)cc1	-8	nt	nt	1	nt
O=C1c2ccccc2C(=O)N1CCOc1ccccc1Br	-7	nt	99*	-7	44
CCN(CC)C(=O)c1csc(COCCO)n1	0	nt	nt	nt	nt
C/C(CC(=O)Nc1ccc(Cl)c(Cl)c1)=N\NC(=O)C(=O)N1CCCCC1	0	-8	54*	0	43
CCOC(=O)Cc1nnc2c(Nc3ccccc3F)nc3nonc3n12	-4	6	-79	1	-74*
Cc1cccn2cc(-c3ccc(F)cc3)nc12	-9	8	47	-5	32
O=C(CCc1nnc(CCCCc2ccccc2)o1)NCCN1CCCCC1=O	1	-2	58*	7	14
COc1ccc(C(C#N)=C2C=C(Cl)C(=NO)C=C2Cl)cc1	2	nt	nt	5	nt
c1cncc(-c2nc(-c3ccc4c(c3)OCCO4)cs2)c1	-1	nt	64*	-11	32
O=C(Cn1nnc(-c2ccccc2)n1)Nc1ccccc1N1CCOCC1	-11	-4	nt	-6	nt
Cc1ccc(SCc2cn3cccnc3n2)cc1	9	-7	44	-22	23
Cc1ccc(C(=O)Nc2ccc(C(=O)O)cc2NC(=O)c2ccc(C)cc2)cc1	14	nt	-55	-3	-51*
O=C(O)c1cccc(NC(=O)c2ccccc2)c1	-7	nt	nt	-7	nt
COC(=O)C1C2OC(C(Br)C2Br)C1C(=O)OC (stereo not drawn)	-13	nt	nt	0	nt
C/C=C(\C)C(=O)OC1[C@H](OC(C)=O)C2(CO)C(CC1(C)C)C1=CCC3C4(C)CCC(O[C@@H]5O[C@H](C(=O)O)[C@@H](O[C@@H]6O[C@H](CO)[C@@H](O)[C@H](O)[C@H]6O)[C@H](O)[C@H]5O[C@H]5O[C@H](CO)[C@@H](O)[C@H](O)[C@H]5O)[C@](C)(CO)C4CCC3(C)[C@]1(C)C[C@H]2O (stereo partly drawn)	30*	nt	nt	58*	nt
Cc1ccnc(Nc2ccc(CCO)cc2)n1	3	nt	nt	nt	nt
Cn1c(SCC(=O)NCC2CCCO2)ncc(C(=O)Nc2ccc(Cl)cc2)c1=O (stereo not drawn)	-8	nt	57*	-4	29
COc1ccc(N=Cc2c(O)ccc3ccccc23)cc1	-17	13	-65	6	-58*
SMILES	NOD2-RIPK2 inh	TLR4-MyD88 BLA	HSF1 activator	TLR9-MyD88 block	HSF1 inhib
C#CCN1N=C(c2ccc(C)cc2)CSC1=O	-9	nt	10	nt	0
Cc1ccc(NC(=O)Nc2ccc3c(c2)nc(C)n3C)cc1	-8	9	15	5	0
Clc1ccc2c(c1)[C@H]1OCC[C@H]1[C@@H](c1ccco1)N2	-9	-5	70*	2	30
Cc1nn(-c2ccccc2)c2c1C(c1ccc([N+](=O)[O-])cc1)N1C(=N2)C(=O)Nc2ccccc21 (stereo not drawn)	-4	5	10	5	-3
Cc1ccc2c(c1)c(C)c(C)n2CC(O)Cn1nnc2ccccc21 (stereo not drawn)	-4	-9	-91	-2	-89*
COc1ccc(C2Nc3ccccc3C(=O)N2c2ccccc2)cc1Cn1cc([N+](=O)[O-])cn1 (stereo not drawn)	-9	-7	15	-4	6
CN(C)NC(=S)Nc1ccc2nc(-c3ccccn3)c(-c3ccccn3)nc2c1	10	13	3	-1	1
N#Cc1nc(-c2cccc3ccccc23)oc1NCCN1CCCCC1	1	-1	70*	-4	55
O=C(CN1C(=O)CCOc2ccccc21)Nc1ccc(Cl)c(S(=O)(=O)N2CCOCC2)c1	8	nt	nt	-3	nt
C#CCN(C[C@@H]1[C@@H](OC(=O)NCc2ccccc2F)[C@@H](OC(=O)NCc2ccccc2F)Cn2c(=O)n(CCCCCC)c(=O)n21)S(=O)(=O)c1ccc(C)cc1	-2	nt	nt	1	nt
O=C(O)CC[C@@H](C(=O)O)N1C(=O)c2ccccc2C1=O	-3	nt	-33	-5	-23
CCOC(=O)c1[nH]c(C)c(C(=O)Nc2ccc(F)cc2)c1C	8	-10	57*	1	25
CCCc1ccc2oc(C(=O)NCCN3CCCC(O)C3)c(C)c2c1 (stereo not drawn)	2	nt	62*	2	33
c1coc(CNc2c3c(nc4ncnn24)CCCC3)c1	0	9	-8	-1	2
CC(C)[C@H](NC(=O)OC(C)(C)C)c1nnc(SCC(=O)Nc2ccc(Br)cc2)o1	-6	-10	84*	-3	32
CCOc1ccc(N(CC(=O)NCc2ccco2)C(=O)CCC(=O)Nc2nccs2)cc1	-16	nt	2	-5	-1
CCn1c(C)nc2cc(C(=O)NNC(=S)NC(=O)c3ccccc3)ccc21	-4	-3	-60	-1	-53*
O=C(/C=C/c1ccccc1O)c1ccccc1	-3	nt	nt	-2	nt
COc1ccc(/C=C/C(=O)c2c(C)nc3ccccn23)cc1	4	10	63*	-7	31
O=C(N/N=C/c1c[nH]c2ccccc12)c1cc(Cl)ccc1O	0	nt	1	0	-1
COc1ccc(OCCN2CCCC2)cc1Nc1nnc(Cl)c(Nc2ccccc2S(C)(=O)=O)n1	-7	nt	nt	-11	nt
C/C(=N\NC(=O)c1c(C)nc2ccccn12)c1ccc(N2CCOCC2)cc1	-4	5	8	-9	-1
Cn1cc(CNC(=O)c2sc3cccc(Cl)c3c2Cl)cn1	-4	-14	90*	0	57
CC1CN(C(=O)c2cc(S(=O)(=O)N(C)c3ccc(F)cc3)ccc2Cl)CC(C)O1 (stereo not drawn)	-5	nt	-76	3	-71*
